Compound activity from PubChem BioAssay.
HIF-2a inh = HIF-2a inhibition; inhibition, % at 18.8 µM; hit rate 0.72% among 360,000; AID 624352; 786-0 RCC cells HIF-2a reporter, luciferase luminescence, overnight;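 active means inhibition of the luminescence signal of 40% or more relative to plate controls, in a single-dose primary screen at 18.75 µM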
TROY signal inh = inhibitors of TROY-dependent NF-kB signaling | inhibition, % at 10 µM | hit rate 0.98% among 360,000 | AID 1347056 | Q293 LMP1-TROYcd NF-kB luciferase reporter, 4 h;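 active means compounds whose plate-normalised and pattern-corrected inhibition of the luciferase reporter signal at the single screening dose is 50% or more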
TRPM1 prom inh = inhibitors of MITF-driven TRPM1 promoter in melanoma cells; SK-MEL-5 TRPM1 promoter luciferase, 24 h; inhibition, % at 12.5 µM; hit rate 0.83% among 330,000;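 active means mean inhibition across replicates of 60% or more, whatever share of single replicates reaches that level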
TWEAK-Fn14 inh = inhibitors of TWEAK-Fn14 interaction signaling | TWEAK-stimulated Fn14 reporter cells, luciferase luminescence, 8 h | inhibition, % at 10 µM | hit rate 2% among 360,000 | AID 1159606; in the data active means inhibition above about 50%
EBV LMP1 NFkB = reduces LMP1-driven NF-kappaB luciferase signal. LMP1-induced NF-kappaB luciferase reporter cells, luminescence. inhibition, % at 12.5 µM. hit rate 0.69% among 350,000. AID 504558; in the data active means inhibition above about 41%
Peg3 prom inh = Peg3 promoter activity inhibition. HeLa PEG-Prom luciferase reporter, luminescence, overnight. inhibition, % at 20 µM. hit rate 1.7% among 360,000. AID 588405;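 active means inhibition of at least 50% at 20 µM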
A number is an active result; n = inactive; x = not tested or not shown. Only some compounds are listed: those with a hit (about 4% of all), similar ones and a draw of the others.

SMILES	HIF-2a inh	TROY signal inh	TRPM1 prom inh	TWEAK-Fn14 inh	EBV LMP1 NFkB	Peg3 prom inh
CCOC(=O)Cc1c(C)nc2c(-c3cccc(Br)c3)c[nH]n2c1=O	n	n	n	n	n	57.9
COc1ccc(N2CCN(C(=O)CSc3ncnc4c3cnn4-c3ccccc3C)CC2)cc1	n	n	n	n	n	n
COc1ccc(NC(=O)c2c(Nc3ccccc3)sc(C(=O)c3ccc(F)cc3)c2N)cc1	n	n	n	52	n	n
CCN1CCN(c2cc(C)c3cc(NC(=O)c4ccc(OC)c(OC)c4)ccc3n2)CC1	n	n	n	n	n	n
Cc1cccc(C(=O)OC(C)C(=O)NCC2CCCCC2)c1O (stereo not given)	n	n	n	n	n	n
O=C(c1cc2ccccc2c(=O)o1)N1CCCc2ccccc21	n	n	n	n	n	n
CC(C)NC(=O)c1cc(C(=O)c2cc(Cl)ccc2O)coc1=N	n	n	n	69	n	n
COc1cccc(-c2sc3ccccc3c2-c2ccc(OCCN3CCCCC3)cc2)c1	n	n	n	n	n	84
Cc1nc2ccccc2c2nc3ccccc3n12	n	n	n	n	n	n
CCn1c2ccccc2c2cc(/C=N/NC(=O)c3ccccc3C)ccc21	n	n	n	n	87	n
COc1ccc(-c2cc(CNc3nc(NC(C)C)nc4cc(-c5ccccc5)sc34)on2)cc1	n	n	x	n	x	78
Cc1ccc(NC(=O)c2cc(-n3cnnc3)ccc2Cl)cc1	n	n	n	n	n	n
C[C@H](CO)N1C[C@H](C)[C@@H](CN(C)S(=O)(=O)c2cccs2)Oc2ccc(NC(=O)Cn3cnnn3)cc2C1=O	n	n	n	n	n	n
O=C(Nc1ccccn1)c1ccc2c(=O)n3c(nc2c1)CCCCC3	n	n	n	56	n	n
N#C/C(=N/Nc1ccc(OC(F)(F)F)cc1)C(N)=S	n	n	n	79.5	n	n
CC(C)(C)OC(=O)NCCCCCNC(=O)c1nc[nH]c1C(=O)NCC(=O)OCc1ccccc1	n	n	n	n	n	74
COc1ccc(S(=O)(=O)N2CCCCC2)cc1NC(=O)CN(Cc1ccco1)Cc1ccco1	n	n	n	n	n	54
O=C(c1ccccc1)N(CCO)Cc1cc2cc3c(cc2[nH]c1=O)OCCO3	n	n	n	n	n	n
Cc1ccccc1S(=O)(=O)N1CCN(c2ccc3c(c2)C2CC3CCN2C(=O)OCc2ccccc2)CC1 (stereo not given)	n	n	x	n	x	n
O=[N+]([O-])c1ccccc1CN1CCN(Cc2ccc3ccccc3c2)CC1	n	n	n	65	n	n
COc1cccc(NC(=O)CN(C)C(=O)CCCc2nc3ccccc3c(=O)[nH]2)c1	n	n	n	n	n	n
COc1ccccc1-c1nnc(SC(C(=O)c2c[nH]c3ccccc23)c2ccccc2)n1C (stereo not given)	n	n	n	n	n	54
NC(=O)CC(NC(=O)Cc1cccc2ccccc12)c1ccc(NCCc2ccccc2F)c([N+](=O)[O-])c1 (stereo not given)	n	n	n	n	n	n
N#C/C(N=Nc1ccccc1O)=N\Nc1ccccc1O	n	n	69	88	n	67
COc1ccccc1-n1c(CNC(=O)c2ccc(S(=O)(=O)N3CCCCC3)cc2)n[nH]c1=S	n	n	n	n	n	n
SMILES	HIF-2a inh	TROY signal inh	TRPM1 prom inh	TWEAK-Fn14 inh	EBV LMP1 NFkB	Peg3 prom inh
CC(=O)c1ccc(Nc2nc(C(N)Cc3ccc(N)cc3)cs2)cc1 (stereo not given)	n	n	x	n	x	n
COc1ccc(CNC(=O)C(c2ccc(C)cc2)N(Cc2cccs2)C(=O)c2ccc3c(c2)OCCO3)cc1 (stereo not given)	n	n	n	n	n	63
Cc1c(Cl)cccc1NC(=O)COC(=O)c1c2c(nc3ccccc13)CCN(Cc1ccccc1)C2	n	n	n	n	n	60
N#Cc1c(-c2ccccc2)nc(SCc2cccc(Cl)c2)[nH]c1=O	n	58	n	n	n	n
CC1(c2ccc(OC(F)F)cc2)NC(=O)N(CC(=O)Nc2ccc(Cl)cc2F)C1=O (stereo not given)	n	n	n	n	n	n
O=C1/C(=C/c2ccccc2)SC(=S)N1CC(=O)N1CCCCC1c1cccnc1 (stereo not given)	73	n	n	n	n	59
Cc1ccc(CSc2nccc(-c3c(C)nc4ccccn34)n2)cc1	n	n	x	57.0	x	n
S=C(NCc1ccccn1)NN=Cc1ccccn1	n	n	70	n	61	n
Cc1nc2c(-c3ccccc3)c(C)nn2c(N)c1-c1ccccc1	n	n	n	n	n	n
Cc1ccc(OCc2nc(-c3ccccn3)no2)cc1	n	n	n	n	n	n
Cc1ccc(/C=N\NC(=O)c2csnn2)cc1	n	n	n	50	n	n
COc1cccc(C=NNc2nc3ccccc3s2)c1OC	n	n	n	n	n	n
CC1CCc2nc(NC(=O)c3ccc(S(=O)(=O)N4CCCc5ccccc54)cc3)sc2C1 (stereo not given)	n	n	n	54.8	n	n
CCOC(=O)N1CCN(C(=O)C2CCC(CNS(=O)(=O)c3ccc(Cl)cc3)CC2)CC1 (stereo not given)	n	x	n	51	n	n
COc1ccccc1-c1nnc(SCC(=O)NC2CC2)n1C	n	n	n	n	n	n
Cc1ccccc1-n1c(C)cc(/C=C(\C#N)C(=O)NCC2CCCO2)c1C (stereo not given)	n	59	n	56	n	n
CC(C)Nc1nnc(SCC(=O)Nc2ccc3c(c2)C(=O)c2ccccc2C3=O)s1	n	n	n	59	n	87
COc1ccccc1CNc1nc(Nc2cccc(-c3cnco3)c2)c2sccc2n1	n	75	x	98	x	91
C=CCN1CCc2cc(O)c(O)cc2C(c2ccccc2)C1 (stereo not given)	n	n	n	n	77	n
CSc1ccc(C(=O)N2CCc3ccc(NC(=O)c4ccccn4)cc3C2)cc1	n	n	n	n	n	n
O=C(CSc1nc2c(sc3ccccc32)c(=O)n1CCCN1CCCC1)NCc1ccccc1	n	n	n	n	n	n
CCN(CC(=O)Nc1c(F)cccc1F)C(=O)c1ccc(OCC(=O)N2CCOCC2)c(OC)c1	n	n	n	n	n	n
CCCCCCOC(=O)Cc1c(C)nc(N)[nH]c1=O	n	n	n	56	n	n
CCCn1nc([N+](=O)[O-])c(C(C#N)c2nc3ccccc3o2)c(Cl)c1=O (stereo not given)	n	57	n	n	n	n
CC(=O)Nc1ccc(-c2ccnc3c2CC(C)(C(=O)NCc2ccc(N4CCN(C)CC4)cc2)O3)cc1 (stereo not given)	n	n	x	n	x	n
CCC(=O)N1CCCC1(C)C(=O)NCc1ccc(SC)cc1 (stereo not given)	n	n	x	n	x	n
Cc1cccc(OCCOC(=O)c2c(-c3ccccc3)noc2C)c1	n	n	n	n	n	n
Cc1nn(-c2ccccc2)c(Cl)c1/C=N/NC(=O)OC(C)(C)C	n	n	n	n	n	n
O=C(NCc1ccc(F)cc1F)[C@@H]1CCCN1C(=O)[C@@H]1CCCN1	n	n	x	n	x	x
